A word on the AC50: it is the concentration at which the activity in the assay is half-maximal.

SMILES strings stand for the structures. The source made the active and inactive calls. Rule for the calls: active = hit-call score of the fitted dose curve at least 0.9, where 1 is the maximum; inactive = score below 0.9.

In the assay the target is Estrogen receptor (Homo sapiens) (UniProt P03372). As to the kind of experiment: CCTE_Deisenroth_AIME_384WELL_LUC_Shift: CCTE's 384-well Estrogen Receptor Transactivation Assay with AIME metabolic competence data shift (ERTA luciferase; difference in metabolism positive and negative), Deisenroth Lab (AID 2284041).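 Note: shift is response with S9 minus without S9 so positive means metabolism raised ER signal.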 Here is the method: CCTE_Deisenroth_AIME_384WELL (AIME metabolism assay) is a cell-based, single-readout assay that uses VM7Luc4E2, a human mammary gland/breast cell line, with measurements taken at 24 hour after chemical dosing in a 384-well plate.CCTE_Deisenroth_AIME_384WELL_LUC_Shift is one of two analysis components calculated from the CCTE_Deisenroth_AIME_384WELL assay. […] AIME is optimized to impart phase I hepatic metabolism using phenobarbital/beta-naphthoflavone induced hepatic S9 from male Sprague Dawley rats. Parent chemicals are incubated for 2 hours in the AIME assay prior to transfer to the VM7Luc ERTA assay plate. […] The metabolic curve shift response is defined as the pairwise difference between the positive (AEID 2488) and negative (AEID 2490) normalized response values at each concentration for a given chemical across replicate experiments. The pairwise differences form the basis for a concentration-response curve. Standard curve fit analysis identfiied chemicals where the calculated shift was greater than the shift-derived baseline cutoff. A positive hit designation in this endpoint indicates a significant shift trend in the positive direction for bioactivation.
Estrogen receptor (Homo sapiens), sequence (P03372 whole entry, looked up): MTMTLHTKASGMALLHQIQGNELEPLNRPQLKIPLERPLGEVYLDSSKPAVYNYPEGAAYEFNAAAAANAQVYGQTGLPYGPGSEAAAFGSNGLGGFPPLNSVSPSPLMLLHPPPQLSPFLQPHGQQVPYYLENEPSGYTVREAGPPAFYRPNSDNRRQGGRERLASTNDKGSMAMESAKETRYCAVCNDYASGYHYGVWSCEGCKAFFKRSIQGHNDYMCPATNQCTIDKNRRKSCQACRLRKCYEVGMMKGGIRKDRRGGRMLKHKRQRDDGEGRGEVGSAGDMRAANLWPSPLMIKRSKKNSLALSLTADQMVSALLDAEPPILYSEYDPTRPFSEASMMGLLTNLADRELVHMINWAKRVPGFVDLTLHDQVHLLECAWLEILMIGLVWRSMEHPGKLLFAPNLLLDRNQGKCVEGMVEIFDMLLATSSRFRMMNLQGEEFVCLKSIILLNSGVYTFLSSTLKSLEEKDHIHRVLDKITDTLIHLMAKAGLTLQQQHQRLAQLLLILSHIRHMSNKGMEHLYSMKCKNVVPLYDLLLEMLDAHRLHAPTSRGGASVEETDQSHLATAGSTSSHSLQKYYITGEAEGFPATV
The AIME procedure consists of a preparative "pre-stamping" step using a barium chloride/poly-L-lysine (PLL) solution followed by "stamping" the lid in alginate-hepatic S9 (metabolism positive) or alginate-water (metabolism negative) to form microspheres. Once stamping is completed, the AIME lids are placed in duplicate microplates (metabolism positive or negative) containing chemical solutions and incubated for two hours to facilitate metabolic reactions. The conditioned medium, containing parent chemical or metabolites, is then transferred to the cell-based VM7Luc Estrogen Receptor Transactivation Assay (ERTA) for 24 hours. A typical experimental design tests a 10-point concentration series (0.002 - 200 uM) for 8 compounds (96-well format)1 or 32 compounds (384-well format)2 in single technical replicate. AIME assay controls include trans-stilbene (bioactivated control) and ethylparaben (bioinactivated control). ERTA assay plate controls include 17-beta estradiol (positive control) and DMSO (solvent control). Experiments typically comprise a minimum of four experimental replicates (n=4).
As for `OCC1CO1` (stereo unspecified), the result was inactive.

In the case of `ClC(Cl)c1ccccc1`, the outcome was inactive. Regarding `CCCCc1ccccc1`, the result was inactive. Turning to `CCOC(=O)c1ccccc1C(=O)OCC`, the AC50 is 45.2 µM (active). Still for that read-out and setting: as for `CCC(C)(C)c1ccc(O)cc1`, the figure is 0.0296 µM (active). `CC(C)(C)OOC(C)(C)C`: the result was inactive. With `CCCCN(CCCC)SN(C)C(=O)Oc1cccc2c1OC(C)(C)C2`, the outcome was inactive. Take `O=c1ssc(Cl)c1Cl`: the outcome was inactive. In the case of `Nc1cc2c3c(c1)C(c1ccccc1)=N[C@@H](NC(=O)c1cccnc1)C(=O)N3CC2`, the AC50 was 39.4 µM (active).

On to `O=C(O)CF`, for which the result was inactive. For the compound `Nc1ccc(Cl)cc1`, the outcome was inactive.

As to `CC(Cl)(Cl)C(=O)O`, the outcome was inactive.

Take `COC(N)=O`: the result was inactive. Take `[N-]=[N+]=[N-]`: the result was inactive.

With `c1ccc(OP(Oc2ccccc2)Oc2ccccc2)cc1`, the AC50 was 60.5 µM (active). For the compound `c1nc[nH]n1`, the outcome was inactive. On the same count and under the same terms, as for `CCOS(=O)(=O)OCC`, the entry is “inactive”; as for `Cc1cccc(N)c1`, “inactive”; as for `CCCN(CCC)c1c([N+](=O)[O-])cc(C(C)C)cc1[N+](=O)[O-]`, “inactive”. The same measure, in the same setting: as for `c1ccc2c(c1)Nc1ccccc1S2`, the entry is “inactive”. Consider `CCCCOCC1CO1` (stereo unspecified), for which the AC50 was 8.76 µM (active). For `CCN(CC)c1ccccc1`, the outcome was inactive. On to `CCCCc1ccc(O)cc1`, for which the result was inactive. With `CCCCN(CCCC)N=O`, the AC50 is 77.6 µM (active). For the compound `CCOP(=S)(Oc1ccc([N+](=O)[O-])cc1)c1ccccc1` (stereo unspecified), the result was inactive. Take `CCCCC(CC)COP(=O)(Oc1ccccc1)Oc1ccccc1` (stereo unspecified): the result was inactive.

`CCCCN(CC)C(=O)SCCC`: the outcome was inactive. For `CCCCOCCOP(=O)(OCCOCCCC)OCCOCCCC`, the result was inactive. On to `COCCOCCO`, for which the outcome was inactive. On to `Nc1ccc2ccccc2c1`, for which the outcome was inactive.

For the compound `O=[N+]([O-])c1ccccc1`, the outcome was inactive.
